# Bst PK mod – pyruvate kinase (B. stearothermophilus) modulation. purified pyruvate kinase, luminescence ATP production; ribose 5-phosphate activator present at AC10. Potency, µM. hit rate 1.2% among 51,000. AID 361; in the data active = potency below about 11 µM; inconclusive = mostly about 12 µM to 25 µM;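 the screen sought inhibitors and activators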;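 also: scaled between full activation by ribose 5 phosphate and full inhibition by luteolin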
# TSHR ag – agonists of human thyroid stimulating hormone receptor | Potency, µM (top dose mostly 57.1 µM), for inactives: top-dose activation, usual class: activators | AID 926 | P16473 | HEK293-CNG-TSHR cells (CNG channel as cAMP sensor), membrane potential dye, cAMP | hit rate 0.48% among 73,000; active = well fitted activation curve with a large enough effect in the main read-out, with a control signal flat, not every such curve was filed as active; inconclusive = small, poorly fitted or top-dose-only effect, or a change in a side signal; inactive = no such curve, though single readings can be large or run the other way; % of control where 0% means no effect;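 also: the control signal comes from parental cells without the receptor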
#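 HEK 293 cells stably expressing TSHR and a cAMP-gated CNG channel; parental CNG-only cells as counterscreen. Cells preloaded 60 min with membrane potential dye plus 100 uM RO 20-1724, then compound 30 min; fluorescence read at 590 nm.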
# HEK293 cAMP ctrl – parental HEK293 cAMP activation (counter-screen); hit rate 2.5% among 73,000; parental HEK293 CNG cAMP sensor, membrane potential fluorescence; Potency, µM (titrated, usually from 57.1 µM), inactives show at the top dose activation, hits mostly activators; also: % of control where 0% means no effect; nearly all actives have a fitted effect of over 55% in size
#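 Parental HEK 293 cells stably expressing a cAMP-gated CNG channel were loaded with membrane potential dye containing 100 uM RO 20-1724 for 60 min. Compound added for 30 min; depolarization read as fluorescence intensity at 590 nm.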
# FLuc inh – blocks Photinus pyralis firefly luciferase activity; P08659; purified firefly luciferase, luminescence, 8 min; Potency, µM (doses to about 57.1 µM), for the others: top-dose activity change, negative = inhibition, usual class: inhibitors; hit rate 2.2% among 72,000; also: % is scaled to controls: 0 for no effect and ±100 for the full control effect; nearly all actives have a fitted effect of over 40% in size
#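 Luminescence read-out after 8 min at room temperature; enzyme reaction used luciferin plus 10 uM ATP (linear range) in imidazole buffer pH 7.2 with KCl, MgCl2, Tween 20 and BSA. Each sample was run as a titration.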
# GBA activity – modulators of human glucocerebrosidase; P04062; purified enzyme, resorufin glucoside fluorescence (screen aimed at inhibitors), 20 min; Potency, µM; hit rate 1.1% among 48,000; in the data active = potency below about 15 µM; inconclusive = mostly about 16 µM to 33 µM;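 also: the screen sought inhibitors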
# Target sequence (P04062 whole entry, looked up): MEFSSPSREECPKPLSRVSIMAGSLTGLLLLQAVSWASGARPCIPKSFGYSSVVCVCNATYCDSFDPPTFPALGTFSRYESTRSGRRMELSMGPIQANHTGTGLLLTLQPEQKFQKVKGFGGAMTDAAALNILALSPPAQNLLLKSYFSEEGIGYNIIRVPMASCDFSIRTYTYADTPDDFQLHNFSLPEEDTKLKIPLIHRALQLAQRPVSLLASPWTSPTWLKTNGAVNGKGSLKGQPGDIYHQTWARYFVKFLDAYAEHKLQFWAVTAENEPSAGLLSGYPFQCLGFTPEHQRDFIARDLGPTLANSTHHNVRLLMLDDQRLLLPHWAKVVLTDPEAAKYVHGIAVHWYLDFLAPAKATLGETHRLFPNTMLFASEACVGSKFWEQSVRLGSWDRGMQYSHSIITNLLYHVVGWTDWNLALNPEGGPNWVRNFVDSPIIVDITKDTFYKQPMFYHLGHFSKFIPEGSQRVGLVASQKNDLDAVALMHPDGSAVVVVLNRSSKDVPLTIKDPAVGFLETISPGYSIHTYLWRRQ
#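 Compounds titrated against 0.2 nM normal enzyme, 30 uM resorufin beta-D-glucopyranoside substrate, citrate/phosphate buffer with taurocholate and tween-20, pH 5.9. Reaction ran 20 min at room temperature; fluorescence (Ex 548/Em 600) gave AC50.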
# An asterisk follows results filed as active; i = inactive; u = inconclusive; x = no result given; [ ] = dose if it differs, or a comment. Hits are enriched below; roughly 5.8% of the tested compounds scored in any of these assays. Unless noted, calls follow the shape of the dose curve; as a rule, active = well fitted curve in the direction sought with a large enough effect; inconclusive = small, poorly fitted or top-dose-only effect, or another doubt; inactive = no such curve, though single readings can be large; an effect the other way counts as inactive or inconclusive. Potency is read from the fitted curve at half-maximal effect.
SMILES,Bst PK mod,TSHR ag,HEK293 cAMP ctrl,FLuc inh,GBA activity
Cc1cc(NC(=O)c2ccc(NC(=O)c3cccs3)cc2)no1,>57,-2.3%,0.3%,-0.2%,2.39*
CCCOc1ccccc1NC(=O)CC1Nc2ccccc2NC1=O (stereo not given),>57,5.0%,1.9%,-1.4%,13.9*
COCCn1c(N)c(C(=O)Nc2sc3c(c2C(=O)OC)CCCC3)c2nc3ccccc3nc21,>57,-22.4%,3.3%,4.3%,7.59*
CCCC[C@@H]1C[C@H]1C(NC(=O)c1ccco1)c1ccccc1C(F)(F)F (stereo not given in full),x,u,31.6µM*,x,x
CCOC(=O)N1CCN(c2ccc(C(=O)c3cccc(F)c3)cc2)CC1,>57,u,20µM*,-4.5%,x
O=C(c1cnccn1)N1CCC2(CCN(Cc3nccs3)CC2)CC1,x,11.4%,6.6%,0.4%[11.4 µM],x
COc1ccc(-c2nnc(N)s2)cc1,x,-14.4%,5.0%,u,x
c1ccc(-c2nc3nc4ccccc4nc3n2Cc2ccco2)cc1,>57,u,10µM*,-10.7%,>76.9
CCOC(=O)C1CCCN(C(=O)c2cc(Nc3ccc(OC)c(OC)c3)nc3ccccc23)C1 (stereo not given),i,-1.1%[11.4 µM],-14.1%,15.8µM*,>76.9
CCCCC(c1nnnn1C1CCCC1)N1CCN(C2CCCCC2)CC1 (stereo not given),>57,u,2.51µM*,3.9%,>76.9
COc1ccccc1Nc1nc(N)nc(CN2CCN(c3ccccc3)CC2)n1,>57,14.5%,27.0%,2.6%,6.8*
O=C(C1CCN(S(=O)(=O)c2cccs2)CC1)N1CCc2ccccc2C1,>57,2.2%[11.4 µM],2.4%,0.1%,>76.9
Fc1ccc2nc3[nH]c4ccccc4c3nc2c1,3.68*,3.7%,5.7%,6.31µM*,>76.9
CC(C)(N)C(=O)N[C@@H]1C(=O)N2[C@@H]1SC(C)(C)[C@H]2C(=O)O,x,-5.0%[11.4 µM],0.2%[11.4 µM],1.9%[11.4 µM],x
Cc1ccc2cc3c(N)c(C(=O)N4CCOCC4)sc3nc2c1,11.1*,-4.3%,-7.1%,12.6µM*,>76.9
O=C(c1ccccc1)c1nnc(-c2ccccc2F)o1,8.49*,-1.8%,4.2%,3.98µM*,>76.9
O=C(Cc1ccc2cccnc2c1)c1ccc(O)cc1O,5.99*,-3.3%,-6.6%,0.8%,>76.9
CC(=O)c1cccc(NC(=O)Nc2ccc(C(=O)N3CCCC3)cc2)c1,x,-4.6%,-9.3%,2.51µM*,>76.9
CC(=O)Nc1cccc(Cn2cccn2)c1,>57,u,20µM*,0.8%,>76.9
O=C(O)c1ccccc1NS(=O)(=O)c1ccc(F)c(Cl)c1,x,-4.8%,-0.2%,x,x
C=CCOc1nc(-c2ccncc2)nc2ccccc12,8.29*,x,x,-0.3%[25.5 µM],x
COc1ccccc1-c1cc(NCc2cccc(C)c2)ncn1,x,u,20µM*,-0.5%[2.29 µM],x
CCOc1ccccc1NC(=O)CC1Nc2ccccc2NC1=O (stereo not given),>57,-1.2%,-19.0%,1.1%,>76.9
c1cc2c3c(c1)c1c(n3CCNC2)CCCC1,x,11.8%,-5.5%,u,x
Cc1cc(C)nc(SC2=CS(=O)(=O)c3ccccc32)n1,>57,6.4%,10.3%,1.5%,>76.9
SMILES,Bst PK mod,TSHR ag,HEK293 cAMP ctrl,FLuc inh,GBA activity
O=C(CSc1nc2sc3c(c2c(=O)n1Cc1ccco1)CCC3)N1CCc2ccccc21,>57,20.0%,14.9%,0.1%,>76.9
CCOC(=O)c1c(NC(=O)Cn2nnc3ccccc32)sc2c1CCC(C)C2 (stereo not given),>57,11.7%,13.5%,-2.5%,>76.9
O=c1[nH]c(=O)n([C@@H]2C[C@H](O)[C@H](CO)O2)cc1I,x,-17.2%[25.6 µM],-3.2%[25.6 µM],-2.2%[25.5 µM],x
OC[C@@H]1NC[C@@H](O)[C@H]1O,x,10.7%,-7.6%,3.1%,x
Fc1ccc(Nc2ncnc3ccc(-c4ccoc4)cc23)cc1,x,u,12.6µM*,3.4%[2.29 µM],x
N[C@@H](Cn1cc(F)c(=O)[nH]c1=O)C(=O)O,x,9.2%,-2.5%,-0.3%,x
C=C(C)C(O)/C=C/CCCCCCC (stereo not given),x,3.6%[11.4 µM],9.3%[11.4 µM],x,x
O=C(Nc1ccc(N2CCCCC2)cc1)c1ccc(F)cc1,x,-7.1%,1.0%,3.98µM*,>76.9
Cc1ccc(-n2ncc3c(=O)[nH]c(SCC(=O)N4CCCc5ccccc54)nc32)cc1,>57,u,39.8µM*,-0.3%,x
Cc1ccc2nc3sc(C(=O)N4CCOCC4)c(N)c3cc2c1,1.84*,-2.6%,6.2%,2µM*,>76.9
CC(C)C(c1nnnn1Cc1ccccc1)N1CCc2ccccc2C1 (stereo not given),>57,x,28.9%,1.9%,>76.9
Cc1nc2cnc(N(C)C)nc2n(CCc2ccccc2)c1=O,x,u,15.8µM*,0.0%[11.4 µM],x
CC(C)CO/N=C1/C[C@@H](O)[C@@H](O)[C@@H]2[C@@H]3C(=O)N(C4CCCCC4)C(=O)[C@H]3CC[C@@H]12,x,-11.2%[11.4 µM],-8.4%[11.4 µM],-1.5%[11.4 µM],x
c1ccc(Nc2ncnc3ccc(-c4ccc5c(c4)OCO5)cc23)cc1,x,u,u,-0.1%[2.29 µM],x
O=C(O)[C@H]1CCCN(CCC=C(c2ccccc2)c2ccccc2)C1,x,2.0%,17.8%,0.6%,x
CC(C)OCCCNC(=O)c1c(N)n(/N=C/c2ccccn2)c2nc3ccccc3nc12,>57,u,10µM*,2.3%,u
Cc1ccc(NC(=O)c2ccccc2F)nc1,i,-3.5%,-7.1%,25.1µM*,>76.9
O=c1c(-c2ccc(Cl)cc2)nc2cnc(N3CCNCC3)nc2n1Cc1cccs1,x,-8.8%,11.0%,1.6%[11.4 µM],x
O=C(c1cc(-c2ccc3c(c2)OCO3)on1)N1CCN(c2ccc(F)cc2)CC1,>57,u,31.6µM*,-0.1%,>76.9
CCOC(=O)c1cnc(-n2nc(C)cc2C)nc1NCCc1ccccc1,u,u,25.1µM*,0.8%,>76.9
COc1ccccc1-n1cnnc1SCC(=O)c1cc(C)n(Cc2cccs2)c1C,>57,u,31.6µM*,-13.0%,x
N#CC1=C(N)N(c2ccccc2)C2=C(C(=O)CCC2)C1c1ccsc1 (stereo not given),>57,-6.8%[11.4 µM],-1.5%,-1.2%,14.9*
COc1cccc(N2CCN(Cc3nc(N)nc(Nc4ccccc4OC)n3)CC2)c1,>57,18.5%,13.8%,2.4%,3.91*
CC(C)Sc1nc2c(cnn2-c2ccccc2)c(=O)[nH]1,x,6.0%,12.5%,-1.1%,x
CCSc1nnc(NC(=O)c2cc3c(s2)CCCC3)s1,x,x,-3.7%,x,x
SMILES,Bst PK mod,TSHR ag,HEK293 cAMP ctrl,FLuc inh,GBA activity
COc1ccccc1-c1cncnc1-n1ccnc1,x,-1.7%,-5.5%,1.7%[2.29 µM],x
C=C(C)CN(CC#N)CC(=C)C,x,2.7%[11.4 µM],-2.0%[11.4 µM],-0.1%[11.4 µM],x
NCCC[C@@H](CC(=O)N[C@@H]1CCNC[C@H]1C(=O)N[C@H](CC(=O)N[C@@H](CCC(=O)O)CC(=O)O)Cc1ccccc1)NC(=O)C[C@H](Cc1ccccc1)NC(=O)[C@@H]1CCCC[C@H]1N,x,5.9%,19.1%,x,x
Clc1ccc(-c2nnc3sc(Cc4cccs4)nn23)cc1,i,x,x,-2.1%[25.5 µM],x
CCC(=O)Nc1nc2cc(OC)ccc2s1,x,0.0%,-3.2%,u,>76.9
CO[C@@H]1COC(=O)[C@H](C)NC(=O)C/C=C\[C@@H](C)[C@@H](NS(=O)(=O)c2ccc(C)cc2)COC(=O)C/C=C\[C@@H]1C,x,16.0%[11.4 µM],-1.5%[11.4 µM],1.1%[11.4 µM],x
O=C1c2ccccc2C(=O)N1Cc1nn2c(-c3ccc(Cl)cc3)nnc2s1,>57,15.6%,17.6%,0.3%,7.78*
CC(C)c1cc(C(=O)Nc2cc(Cl)ccc2O)no1,x,-15.6%,21.7%,15.8µM*,>76.9
CC(C)(C)c1ccc(C(=O)Nc2cnccn2)cc1,5.58*,6.2%,1.5%,3.98µM*,>76.9
O=C(Nc1ccccc1)Nc1cccc2cccnc12,x,-5.2%,-2.5%,20µM*,>76.9
CC(C)CC(c1nnnn1C1CCCC1)N1CCN(C(=O)c2ccco2)CC1 (stereo not given),>57,u,7.94µM*,3.8%,>76.9
